Data from PubChem BioAssay (EPA / NIEHS).
Inconclusive results are not listed. Active and inactive are the calls of the source. Rule for the calls: active = hit-call score of the fitted dose curve at least 0.9, where 1 is the maximum; inconclusive = response in the unintended direction; inactive = score below 0.9.

Tests used:
[1] = target: rat Peripheral-type Benzodiazepine Receptor (PBR), Tspo (gene 24230) (UniProt P16257); assay: NVS_MP_rPBR: NovaScreen (NVS) Membrane Protein Assay for rat Peripheral-type Benzodiazepine Receptor (PBR) (AID 2283335)
Sequence of rat Peripheral-type Benzodiazepine Receptor (PBR), Tspo (gene 24230) (P16257 whole entry, looked up): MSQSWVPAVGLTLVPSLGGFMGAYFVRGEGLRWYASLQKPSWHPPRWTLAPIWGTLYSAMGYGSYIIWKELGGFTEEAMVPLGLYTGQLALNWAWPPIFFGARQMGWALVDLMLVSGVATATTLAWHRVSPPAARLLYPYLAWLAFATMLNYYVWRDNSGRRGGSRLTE
Summary of the method: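 Single-concentration duplicate screening at 25 uM preceded concentration-series retesting of actives. Binding of a specific radioligand to rat kidney membrane PBR was read by filtration radiodetection after 1 h, with plate-wise positive and negative controls.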

NCBI gene 100848466 = assay: NVS_NR_bPR: NovaScreen (NVS) Nuclear Receptor Binding Assay for bovine Progextron Receptor (PR) (AID 2283343);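 for AC50: actives lower bound radioligand signal below DMSO meaning displacement of the label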
Summary of the method: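 Competitive radioligand binding with membranes from bovine uterus, scintillation read-out at 18 h post-dose. Compounds first tested in duplicate at 25 uM, then actives in concentration series; loss-of-signal relative to DMSO.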

[2] = target: bovine Estrogen Receptor (ER), ESR1 (gene 407238) (UniProt P49884); assay: NVS_NR_bER: NovaScreen (NVS) Nuclear Receptor Binding Assay for bovine Estrogen Receptor (ER) (AID 2283345);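 note: actives lower the bound radioligand count which means they displace the ER ligand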
Sequence of bovine Estrogen Receptor (ER), ESR1 (gene 407238) (P49884 whole entry, looked up): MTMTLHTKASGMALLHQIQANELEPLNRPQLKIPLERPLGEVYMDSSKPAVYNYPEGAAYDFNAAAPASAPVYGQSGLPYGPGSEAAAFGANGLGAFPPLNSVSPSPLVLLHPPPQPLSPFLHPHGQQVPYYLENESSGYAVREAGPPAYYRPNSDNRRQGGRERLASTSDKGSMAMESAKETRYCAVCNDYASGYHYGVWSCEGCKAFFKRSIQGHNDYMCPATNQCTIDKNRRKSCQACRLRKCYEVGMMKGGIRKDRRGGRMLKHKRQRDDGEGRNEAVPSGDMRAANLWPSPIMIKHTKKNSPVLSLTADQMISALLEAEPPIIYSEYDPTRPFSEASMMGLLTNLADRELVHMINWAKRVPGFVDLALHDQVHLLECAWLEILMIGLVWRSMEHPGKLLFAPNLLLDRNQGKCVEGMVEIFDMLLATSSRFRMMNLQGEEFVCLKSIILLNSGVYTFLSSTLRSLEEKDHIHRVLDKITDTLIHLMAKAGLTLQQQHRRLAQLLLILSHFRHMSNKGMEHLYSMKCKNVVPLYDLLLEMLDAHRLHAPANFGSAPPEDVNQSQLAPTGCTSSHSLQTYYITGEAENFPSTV
Summary of the method: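 Scintillation counting of displaced radioligand gave the readout; bovine uterine membrane extract supplied the receptor. Measured 18 h post-dose, normalized to DMSO baseline. Single 25 uM duplicate screen preceded concentration-response follow-up.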

[3] = target: Estrogen receptor (Homo sapiens) (UniProt P03372); assay: OT_ER_ERaERa_1440: Odyssey Thera (OT) 24-hour HEK293T Protein-Complementation Assay for Estrogen Receptor-alpha/-alpha Homodimer (AID 2283349);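 note: hits raise fluorescence above DMSO for agonists and antagonists alike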
Sequence of Estrogen receptor (Homo sapiens) (P03372 whole entry, looked up, the tested form may be a part): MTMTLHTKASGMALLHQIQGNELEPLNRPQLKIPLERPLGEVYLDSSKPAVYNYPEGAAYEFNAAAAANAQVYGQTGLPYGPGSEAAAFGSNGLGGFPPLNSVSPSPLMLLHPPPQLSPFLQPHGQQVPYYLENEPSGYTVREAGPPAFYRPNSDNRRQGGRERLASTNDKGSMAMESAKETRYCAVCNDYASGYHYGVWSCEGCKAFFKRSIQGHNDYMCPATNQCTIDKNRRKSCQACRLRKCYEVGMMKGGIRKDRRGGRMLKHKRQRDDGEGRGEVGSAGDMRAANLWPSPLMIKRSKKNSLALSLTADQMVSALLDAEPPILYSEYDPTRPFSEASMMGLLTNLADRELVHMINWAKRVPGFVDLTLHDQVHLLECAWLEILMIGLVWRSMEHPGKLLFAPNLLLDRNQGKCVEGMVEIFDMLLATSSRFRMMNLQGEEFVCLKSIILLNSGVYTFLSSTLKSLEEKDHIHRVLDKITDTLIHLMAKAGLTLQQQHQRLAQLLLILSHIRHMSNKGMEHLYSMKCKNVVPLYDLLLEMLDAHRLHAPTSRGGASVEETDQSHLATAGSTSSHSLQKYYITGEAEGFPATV
Summary of the method: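 HEK293T, stable ERα LBD (aa 310-547) homodimer PCA; 24 h compound exposure; mean fluorescence intensity (nuclear for agonists, nuclear plus cytoplasmic for antagonists) vs vehicle; positive fitting direction, DMSO baseline.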

[4] = target: Estrogen receptor (Homo sapiens) (UniProt P03372); assay: OT_ER_ERaERa_0480: Odyssey Thera (OT) 8-hour HEK293T Protein-Complementation Assay for Estrogen Receptor-alpha/-alpha Homodimer (AID 2283351);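 note: rise in fluorescence from reassembled reporter fragments on ERα LBD homodimer in nucleus or whole cell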
Summary of the method: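 Measures ERα LBD (aa 310-547) homodimer complementation in stably transfected HEK293T at 8 h post-dose, with fluorescence intensity quantified on a laser scanning cytometer relative to DMSO controls.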

[5] = NVS_IC_rCaBTZCHL: NovaScreen (NVS) Ion Channel Assay for Calcium Channel, Type L, Benzothiazepine Site (CaBTZCHL) (AID 2283337)
Summary of the method: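 Benzothiazepine-site binding was assessed in a tissue-derived, cell-free rat cortical membrane system. After 1.5 h exposure, radioactivity retained on filters was quantified by scintillation; positive and negative controls accompanied every plate.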

[6] = test system: guinea pig Histamine Receptor (H2), gene 100729734; assay: NVS_GPCR_gH2: NovaScreen (NVS) G Protein-Coupled Receptor Assay for guinea pig Histamine Receptor (H2) (AID 2283342)
Summary of the method: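 Guinea pig striatal membrane preparation with specific radioligand; bound counts measured by filtration and scintillation 1 h post-dosing, DMSO as baseline. Chemicals passing a 25 uM duplicate screen were titrated to a 50 uM maximum.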

[7] = target: human Constitutive Androstane Receptor (CAR), NR1I3 (gene 9970) (UniProt Q14994); assay: NVS_NR_hCAR_Antagonist: NovaScreen (NVS) Nuclear Receptor Binding Assay for human Constitutive Androstane Receptor Antagonism (CAR) (AID 2283344)
Sequence of human Constitutive Androstane Receptor (CAR), NR1I3 (gene 9970) (Q14994 whole entry, looked up): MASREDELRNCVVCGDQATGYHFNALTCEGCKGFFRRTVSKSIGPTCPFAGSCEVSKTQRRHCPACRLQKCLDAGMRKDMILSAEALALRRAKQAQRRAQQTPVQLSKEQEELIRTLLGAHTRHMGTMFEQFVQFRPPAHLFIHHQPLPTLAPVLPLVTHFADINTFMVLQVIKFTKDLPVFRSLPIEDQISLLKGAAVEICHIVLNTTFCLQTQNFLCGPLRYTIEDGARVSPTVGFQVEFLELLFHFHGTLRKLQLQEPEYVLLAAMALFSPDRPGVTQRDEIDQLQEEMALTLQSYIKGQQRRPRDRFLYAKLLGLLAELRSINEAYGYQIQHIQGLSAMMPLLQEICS
Summary of the method: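 Single 25 uM duplicate primary screen, with concentration-series follow-up on actives. Cell-free binding format run in antagonist mode, TR-FRET signal taken 1 h post-dose; activity is signal loss relative to DMSO.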

[8] = target: Bile acid receptor (Homo sapiens) (UniProt Q96RI1); assay: NVS_NR_hFXR_Antagonist: NovaScreen (NVS) Nuclear Receptor Binding Assay for human Farnesoid X Receptor Antagonism (FXR) (AID 2283350)
Sequence of Bile acid receptor (Homo sapiens) (Q96RI1 whole entry, looked up): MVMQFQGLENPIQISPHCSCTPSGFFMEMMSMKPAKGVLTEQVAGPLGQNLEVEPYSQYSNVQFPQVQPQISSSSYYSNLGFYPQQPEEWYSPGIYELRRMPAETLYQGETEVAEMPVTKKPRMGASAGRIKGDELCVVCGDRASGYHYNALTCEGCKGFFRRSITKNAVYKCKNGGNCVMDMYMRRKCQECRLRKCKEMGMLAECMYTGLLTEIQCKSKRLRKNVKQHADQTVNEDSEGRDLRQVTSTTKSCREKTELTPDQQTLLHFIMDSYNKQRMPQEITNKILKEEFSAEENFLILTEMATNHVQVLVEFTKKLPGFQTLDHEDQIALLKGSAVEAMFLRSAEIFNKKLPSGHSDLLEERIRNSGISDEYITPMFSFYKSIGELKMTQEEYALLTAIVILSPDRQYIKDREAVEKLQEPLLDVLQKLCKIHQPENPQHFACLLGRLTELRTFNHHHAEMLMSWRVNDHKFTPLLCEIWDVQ
Summary of the method: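 Antagonist-format time-resolved FRET binding assay with extracted human receptor protein, read 1 hour after compound addition. Compounds first screened at 25 uM in duplicate, then actives tested in concentration series, with loss of signal relative to DMSO.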

[9] = target: T1, Estrogen receptor (Homo sapiens) + Estrogen receptor beta (Homo sapiens) (UniProt P03372+Q92731); assay: OT_ER_ERaERb_0480: Odyssey Thera (OT) 8-hour HEK293T Protein-Complementation Assay for Estrogen Receptor-alpha/-beta Heterodimer (AID 2283352)
T1 sequence (P03372 whole entry, looked up, the tested form may be a part): as the sequence (P03372 whole entry, looked up, the tested form may be a part) above
T1 sequence (Q92731 whole entry, looked up, the tested form may be a part): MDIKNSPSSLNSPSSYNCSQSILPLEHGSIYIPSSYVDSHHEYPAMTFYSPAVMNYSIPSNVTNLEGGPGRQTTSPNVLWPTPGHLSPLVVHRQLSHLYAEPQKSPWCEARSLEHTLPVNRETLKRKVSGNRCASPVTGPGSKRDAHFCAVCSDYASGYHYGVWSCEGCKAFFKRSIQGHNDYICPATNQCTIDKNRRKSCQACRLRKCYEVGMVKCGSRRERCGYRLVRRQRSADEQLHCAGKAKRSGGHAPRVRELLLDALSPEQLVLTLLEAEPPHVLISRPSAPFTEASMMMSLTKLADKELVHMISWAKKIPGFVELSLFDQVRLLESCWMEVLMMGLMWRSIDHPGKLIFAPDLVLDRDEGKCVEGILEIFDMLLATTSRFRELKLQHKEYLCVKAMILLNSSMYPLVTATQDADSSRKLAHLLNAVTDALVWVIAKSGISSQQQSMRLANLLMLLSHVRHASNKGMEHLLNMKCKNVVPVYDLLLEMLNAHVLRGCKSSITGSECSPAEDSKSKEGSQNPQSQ
Summary of the method: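 HEK293T protein-fragment complementation assay of ER-alpha/ER-beta LBD heterodimerisation, read 8 h after dosing. Mean nuclear/cytoplasmic fluorescence intensity measured by laser scanning cytometry; gain of signal fitted relative to DMSO.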

[10] = target: T1, Estrogen receptor (Homo sapiens) + Estrogen receptor beta (Homo sapiens); assay: OT_ER_ERaERb_1440: Odyssey Thera (OT) 24-hour HEK293T Protein-Complementation Assay for Estrogen Receptor-alpha/-beta Homodimer (AID 2283356);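 note: heteromer of ER alpha and ER beta binding domains; hits raise reporter fluorescence and both agonists and antagonists give an increase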
Summary of the method: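 HEK293T stably expressing a PCA of ER alpha LBD (aa 310-547) and ER beta LBD (aa 263-489). After 24 h compound exposure, mean fluorescence intensity in nucleus (agonists) or nucleus and cytoplasm (antagonists) measured by laser scanning cytometry versus vehicle.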

[11] = target: Estrogen receptor beta (Homo sapiens) (UniProt Q92731); assay: OT_ER_ERbERb_0480: Odyssey Thera (OT) 8-hour HEK293T Protein-Complementation Assay for Estrogen Receptor-beta/-beta Homodimer (AID 2283357);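 note: active means signal gain over DMSO baseline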
Sequence of Estrogen receptor beta (Homo sapiens) (Q92731 whole entry, looked up, the tested form may be a part): as above
Summary of the method: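 ER-beta LBD homodimer PCA stably expressed in HEK293T; 8 h compound exposure, then formaldehyde fixation and Draq5 staining. Gain in nuclear/cytoplasmic fluorescence intensity versus DMSO vehicle, read on laser scanning cytometer.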

[12] = target: chimpanzee Androgen Receptor (AR), AR (gene 747460) (UniProt O97775); assay: NVS_NR_cAR: NovaScreen (NVS) Nuclear Receptor Binding Assay for chimpanzee Androgen Receptor (AR) (AID 2283346);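 note: radioligand displacement from AR measured by scintillation counting in a cell-free assay; a loss of bound radioligand signal versus DMSO counts as binding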
Sequence of chimpanzee Androgen Receptor (AR), AR (gene 747460) (O97775 whole entry, looked up): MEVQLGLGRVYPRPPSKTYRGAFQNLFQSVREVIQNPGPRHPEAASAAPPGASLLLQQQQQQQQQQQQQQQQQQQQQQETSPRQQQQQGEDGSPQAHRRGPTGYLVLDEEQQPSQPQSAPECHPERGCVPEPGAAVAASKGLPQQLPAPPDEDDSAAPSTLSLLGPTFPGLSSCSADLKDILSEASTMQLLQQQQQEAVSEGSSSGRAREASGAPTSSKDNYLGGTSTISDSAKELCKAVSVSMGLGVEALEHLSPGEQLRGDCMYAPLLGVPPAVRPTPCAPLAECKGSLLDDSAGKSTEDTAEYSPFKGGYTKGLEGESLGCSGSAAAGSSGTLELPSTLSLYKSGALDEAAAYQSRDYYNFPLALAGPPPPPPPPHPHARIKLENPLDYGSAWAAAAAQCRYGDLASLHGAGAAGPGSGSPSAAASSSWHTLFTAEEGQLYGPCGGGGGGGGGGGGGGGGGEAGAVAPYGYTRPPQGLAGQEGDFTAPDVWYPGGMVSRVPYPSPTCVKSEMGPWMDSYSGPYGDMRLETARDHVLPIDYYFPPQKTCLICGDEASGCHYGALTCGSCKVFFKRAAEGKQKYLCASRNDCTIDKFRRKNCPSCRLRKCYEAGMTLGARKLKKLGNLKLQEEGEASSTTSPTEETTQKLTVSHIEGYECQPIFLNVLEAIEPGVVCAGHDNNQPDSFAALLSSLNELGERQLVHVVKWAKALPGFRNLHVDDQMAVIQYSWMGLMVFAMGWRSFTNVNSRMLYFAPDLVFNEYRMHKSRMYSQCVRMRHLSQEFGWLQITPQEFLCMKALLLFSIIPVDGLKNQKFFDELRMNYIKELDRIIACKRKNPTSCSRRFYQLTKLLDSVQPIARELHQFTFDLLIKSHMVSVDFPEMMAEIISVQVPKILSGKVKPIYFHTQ
Summary of the method: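 Cell-free competition binding with insect-cell (Sf9/Sf21) extracted chimpanzee AR; scintillation signal from lysate at 72 h. Screened in duplicate at 25 uM, then concentration-response for actives; fitting relative to DMSO.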

[13] = target: Androgen Receptor/SRC-1 Co-activator, AR (gene 367) (UniProt P10275); assay: OT_AR_ARSRC1_0960: Odyssey Thera (OT) 16-hour HEK293T Protein-Complementation Assay for Androgen Receptor/SRC-1 Co-activator (AID 2283353);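 note: actives raise the signal above DMSO so potency reflects increased AR and SRC-1 complex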
Sequence of Androgen Receptor/SRC-1 Co-activator, AR (gene 367) (P10275 whole entry, looked up, the tested form may be a part): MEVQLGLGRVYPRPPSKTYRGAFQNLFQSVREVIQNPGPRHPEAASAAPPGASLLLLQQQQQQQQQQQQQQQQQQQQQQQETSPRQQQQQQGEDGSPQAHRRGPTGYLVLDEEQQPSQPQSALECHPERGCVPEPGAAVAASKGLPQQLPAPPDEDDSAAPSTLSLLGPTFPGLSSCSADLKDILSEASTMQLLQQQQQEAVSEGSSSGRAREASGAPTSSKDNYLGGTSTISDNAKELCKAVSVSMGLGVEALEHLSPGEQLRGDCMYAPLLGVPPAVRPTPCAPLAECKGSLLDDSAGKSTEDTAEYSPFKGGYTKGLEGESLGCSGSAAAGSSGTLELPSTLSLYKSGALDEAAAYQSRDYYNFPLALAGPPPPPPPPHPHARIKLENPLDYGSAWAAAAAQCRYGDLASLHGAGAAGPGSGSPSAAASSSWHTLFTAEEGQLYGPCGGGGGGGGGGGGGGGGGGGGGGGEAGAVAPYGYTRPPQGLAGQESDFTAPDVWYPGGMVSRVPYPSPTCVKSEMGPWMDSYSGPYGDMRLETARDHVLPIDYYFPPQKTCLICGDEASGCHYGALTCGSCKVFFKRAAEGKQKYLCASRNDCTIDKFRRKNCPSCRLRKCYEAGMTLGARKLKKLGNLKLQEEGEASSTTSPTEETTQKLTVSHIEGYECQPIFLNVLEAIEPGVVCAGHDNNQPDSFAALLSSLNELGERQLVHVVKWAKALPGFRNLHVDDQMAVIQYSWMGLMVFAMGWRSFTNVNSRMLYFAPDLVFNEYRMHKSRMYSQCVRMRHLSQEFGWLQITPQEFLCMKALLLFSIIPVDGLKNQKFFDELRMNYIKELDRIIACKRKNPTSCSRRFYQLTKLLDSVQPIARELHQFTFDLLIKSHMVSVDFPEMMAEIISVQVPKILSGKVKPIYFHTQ
Summary of the method: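 Sixteen-hour cell assay: Venus halves fused to AR and SRC-1 in HEK293T report binding. Images at 488/635 nm give an N/C ratio in the 488 nm channel over ≥400 cells, analysed as signal increase over DMSO.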

[14] = target: Androgen Receptor/SRC-1 Co-activator, AR (gene 367) (UniProt P10275); assay: OT_AR_ARSRC1_0480: Odyssey Thera (OT) 8-hour HEK293T Protein-Complementation Assay for Androgen Receptor/SRC-1 Co-activator (AID 2283354);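 note: hits raise the complementation signal above DMSO so AC50 marks enhancers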
Summary of the method: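 Reconstituted split-Venus YFP signal from AR–SRC-1 interaction, read by imaging 8 h post-dose in stable HEK293T lines. The 488 nm nucleus-to-cytoplasm ratio (≥400 cells/image) was fitted upward against DMSO.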

[15] = target: rat Gamma-Aminobutyric Acid Type A Receptor BDZ, alpha 6 site (GABARa6), Gabra6 (gene 29708) (UniProt P30191); assay: NVS_LGIC_rGABARa6: NovaScreen (NVS) Ligand-Gated Ion Channel Assay for rat Gamma-Aminobutyric Acid Type A Receptor BDZ, alpha 6 site (GABARa6) (AID 2283339)
Summary of the method: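 Actives from a 25 uM duplicate screen were retested in concentration series (max 50 uM). Specific radioligand displacement from rat cerebellar membranes was counted by filter-based scintillation at 1 h; DMSO served as baseline.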

[16] = target: rat Glutamate, MK-801 Agonist Site (GluNMDA_MK801), Grin1 (gene 24408) (UniProt P35439); assay: NVS_LGIC_rGluNMDA_MK801_Agonist: NovaScreen (NVS) Ligand-Gated Ion Channel Assay for rat Glutamate, MK-801 Agonist Site (GluNMDA_MK801) (AID 2283340)
Summary of the method: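 Rat forebrain membrane preparation; MK-801-site radioligand binding read by filtration and scintillation after 1.5 h. Single-point 25 uM duplicate screen, followed by singleton concentration series to 50 uM max; DMSO baseline.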

Measured: AC50

N#Cc1c[nH]cc1-c1cccc2c1OC(F)(F)O2
active: [3] 31 µM
inactive: [1] | NCBI gene 100848466 | [2] | [4]

CCCCC(C#N)(Cn1cncn1)c1ccc(Cl)cc1 (stereo not drawn)
active: [1] 12.5 µM | [6] 29.7 µM
inactive: [5] | NCBI gene 100848466 | [7] | [2] | [4]

OC(c1ccc(Cl)cc1)(c1ccc(Cl)cc1)C(Cl)(Cl)Cl
inactive: [1] | [2] | [8] | [4]
active: [9] 11.8 µM | [10] 11.9 µM | [11] 12 µM

COP(=S)(OC)SCn1nnc2ccccc2c1=O
active: [1] 13.6 µM | [12] 16.1 µM
inactive: [7] | [3] | [4] | [9] | [13] | [14] | [10] | [11]

COC(=O)c1c(C(F)F)nc(C(F)(F)F)c(C2=NCCS2)c1CC(C)C
active: [1] 0.484 µM | [9] 17.2 µM
inactive: NCBI gene 100848466 | [7] | [3] | [4] | [13] | [14] | [10] | [11]

CC(C)(C)C(=O)C(Oc1ccc(Cl)cc1)n1cncn1 (stereo not drawn)
active: [1] 2.37 µM | [12] 19.6 µM | [10] 58.6 µM
inactive: [6] | NCBI gene 100848466 | [7] | [2] | [4] | [9] | [11]

N#Cc1c(Cl)cccc1Cl
inactive: [1] | NCBI gene 100848466 | [7] | [2] | [4] | [9] | [10] | [11]

Cc1c(COC(=O)[C@@H]2[C@H](/C=C(\Cl)C(F)(F)F)C2(C)C)cccc1-c1ccccc1
active: [10] 72.3 µM
inactive: [1] | [4] | [9] | [11]

CC(C)NC(=O)N1CC(=O)N(c2cc(Cl)cc(Cl)c2)C1=O
active: [1] 13.3 µM
inactive: [7] | [4]

CCCCOCN(C(=O)CCl)c1c(CC)cccc1CC
active: [1] 1.65 µM | [7] 14.6 µM | [13] 21.8 µM | [14] 50 µM
inactive: [12] | [4] | [10] | [11]

CC1(C)C(C(=O)OC(C#N)c2cccc(Oc3ccccc3)c2)C1(C)C (stereo not drawn)
inactive: [1] | [4] | [9] | [10] | [11]

COCC(=O)N(c1c(C)cccc1C)C(C)C(=O)OC (stereo not drawn)
active: [1] 25 µM
inactive: NCBI gene 100848466 | [7] | [9] | [10] | [11]

Clc1nc(Cl)nc(Nc2ccccc2Cl)n1
inactive: [4] | [9] | [10] | [11]
active: [1] 1.3 µM

CCOC(=O)C(C)OC(=O)c1cc(Oc2ccc(C(F)(F)F)cc2Cl)ccc1[N+](=O)[O-] (stereo not drawn)
inactive: [7] | [2] | [3] | [4] | [9] | [10] | [11]
active: [1] 6.45 µM

CNC(=O)Oc1cccc2ccccc12
inactive: [7] | [4]
active: [1] 25 µM

CCCCC(O)(Cn1cncn1)c1ccc(Cl)cc1Cl (stereo not drawn)
active: [15] 1.89 µM | NCBI gene 100848466 7.24 µM | [12] 25 µM | [13] 72.5 µM | [14] 75.8 µM
not listed: [1] | [6] | [7]
inactive: all other assays above

COCC(C)N(C(=O)CCl)c1c(C)csc1C (stereo not drawn)
inactive: [4] | [9] | [10]
active: [1] 2.95 µM
